Bioassay records from PubChem BioAssay.
Sm TGR block – blocks Schistosoma mansoni thioredoxin glutathione reductase. Q962Y6. Potency, µM (doses to about 114 µM), for inactives: at the top dose activity change, negative = inhibition, most hits filed as inhibitors. actives 3% (n = 360,000). purified TGR, DTNB reduction, TNB absorbance 405 nm; also: potency is read from the fitted curve at half-maximal effect; nearly all actives have a fitted effect of over 60% in size
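Kinetic colorimetric format: TGR-catalysed, NADPH-driven DTNB reduction monitored via TNB absorbance. Enzyme dispensed at 20 nM; compound exposure 15 min at room temperature before reaction start.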
Pf growth 48h – P. falciparum growth inhibition at 48 hours (one generation) | Potency, µM (top dose mostly 28.7 µM), inactives show at the top dose activity change, negative = inhibition, actives largely listed as inhibitors | actives 5.9% (n = 310,000) | P. falciparum luciferase growth in erythrocytes, 48 h; also: potency is read from the fitted curve at half-maximal effect
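Parasite viability was followed by luminescence of a genomically integrated firefly luciferase. Cultures held 0.1% parasitemia at 2% hematocrit (final), incubated under 5% CO2 at 37 C.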
Giardia FBPA inh – inhibitors of Giardia lamblia fructose-1,6-bisphosphate aldolase. A8B2U2. purified Giardia FBPA. Potency, µM (doses to about 59.6 µM), without a hit: top-dose activity, negative = inhibition, hits mostly inhibitors. actives 0.71% (n = 290,000); also: potency is read from the fitted curve at half-maximal effect; nearly all actives have a fitted effect of over 55% in size
Target sequence (A8B2U2 whole entry, looked up): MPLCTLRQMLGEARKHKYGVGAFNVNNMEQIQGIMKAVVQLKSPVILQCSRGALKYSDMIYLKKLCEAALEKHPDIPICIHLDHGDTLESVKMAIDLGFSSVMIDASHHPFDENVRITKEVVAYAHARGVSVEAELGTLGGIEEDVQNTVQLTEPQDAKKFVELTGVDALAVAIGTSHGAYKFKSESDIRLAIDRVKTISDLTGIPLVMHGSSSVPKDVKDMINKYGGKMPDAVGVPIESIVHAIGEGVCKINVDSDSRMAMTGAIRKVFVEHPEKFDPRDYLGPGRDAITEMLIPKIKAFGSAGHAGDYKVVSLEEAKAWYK
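Giardia FBPA (40 nM reagent) was preincubated 10 min at RT with compound (up to 57.5 uM final), then substrate plus GAPDH/TPI/NAD/arsenate coupling system with diaphorase/resazurin was added; resorufin fluorescence (525/598 nm) was read after 20 min.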
HCMV inh – human cytomegalovirus inhibition | HFF cells, HCMV-luciferase reporter, 72 h; stronger effect = lower value | actives 4.5% (n = 410,000) | activity change, negative = inhibition, % at 57.5 µM | AID 1259415; in the data active = activity change below about -60%; inconclusive = no clear call, values can overlap the other calls; inactive = above about -39%
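Human foreskin fibroblasts infected with luciferase-reporter HCMV at MOI 1 PFU/cell, compounds at two doses. Luciferase measured 72 h post infection; normalized to buffer-only basal and Salinomycin (10uM) controls.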
Pf growth 96h – inhibits malaria parasite growth, 96 h; P. falciparum luciferase reporter growth, 96 h; Potency, µM (titrated, usually from 28.7 µM), for inactives: top-dose activity change, negative = inhibition, usual class: inhibitors; actives 6.9% (n = 320,000); AID 504834; also: potency is read from the fitted curve at half-maximal effect
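Two parasite generations (96 h, 37 C, 5% CO2) of compound exposure in infected erythrocytes (0.05% parasitemia, 2% hematocrit). Luciferase-reporter P. falciparum; decreased luminescence indicates inhibited growth, aimed at apicoplast-acting delayed death.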
Numbers without * were called inactive; ? = inconclusive; / = no result shown. Only some compounds are listed: those with a hit (about 14% of all), similar ones and a draw of the others. Unless noted, calls follow the shape of the dose curve; as a rule, active = well fitted curve in the direction sought with a large enough effect; inconclusive = small, poorly fitted or top-dose-only effect, or another doubt; inactive = no such curve, though single readings can be large; an effect the other way counts as inactive or inconclusive. % is scaled to controls: 0 for no effect and ±100 for the full control effect.

SMILES	Sm TGR block	Pf growth 48h	Giardia FBPA inh	HCMV inh	Pf growth 96h
COc1cc2[nH]c(=S)n(Cc3ccco3)c(=O)c2cc1OC	-13.3%	10.0%	0.0%	3.0	/
CCC(C)(C)c1ccc(Oc2ccc(N)cc2)cc1	3.3%	?	-1.2%	-91.4*	?
CCCCC/C=C\C/C=C\CCCCCCCCCC(=O)NCCCC(=O)O	/	/	8.6%	/	/
c1cc(C(c2nnnn2C2CCCCC2)N2CCN3CCCC3C2)ccn1 (centres undefined)	?	?	-11.4%	-10.8	18.0%
CCCCNC(=O)N(O)C1N(/N=C/c2ccco2)C(=S)SC1(C)C (centres undefined)	28.2µM*	?	/	10.5	?
COc1ccc(-c2csc(NC(=O)CCN3C(=O)C4CC=CCC4C3=O)n2)cc1OC (centres undefined)	-0.8%	10.4µM*	/	4.2	?
Cc1cc(-c2ccccc2)nc(N/N=C/c2ccc(O)cc2O)n1	6.4%	?	19.8%	-17.0	-10.5%
COc1ccc(C)cc1N(C(=O)c1ccc(F)cc1)c1nc2ccccc2s1	-12.4%	?	-9.0%	12.6	?
COc1ccc(-c2csc(NC(=O)c3cccc(S(=O)(=O)N4CCN(C)CC4)c3)n2)cc1	37.8%	?	-12.9%	27.2	11.7µM*
O=C(O)CC(NNC(=O)c1ccccc1)C(=O)Nc1cccc([N+](=O)[O-])c1 (centres undefined)	1.8%	14.6%	-12.8%	-11.3	13.0%
C=CCn1c(Cc2c[nH]c3ccccc23)nnc1SCC(=O)NCc1ccccc1	-1.4%	-16.0%	1.0%	/	?
COc1cc2c(cc1OC)C1(Nc3c-2c(-c2ccccc2)nn3-c2ccccc2)C(=O)Nc2ccccc21 (centres undefined)	-17.5%	/	-7.6%	-14.6	174.5%
CN1CC(c2ccccc2)C2(SC(=S)N(Cc3ccco3)C2=O)C12C(=O)Nc1ccccc12 (centres undefined)	-12.6%	11.7µM*	-7.4%	-101.5*	/
Cn1nc(-c2ccc(C(=O)NC3CCCCC3)cc2)c2ccccc2c1=O	0.4%	5.22µM*	3.0%	17.2	1.7%
Cc1nc2oc3c(NCc4ccccc4)ncnc3c2c2c1COC(C)(C)C2	9.9%	11.7µM*	3.0%	-27.6	?
O=C1NC[C@@H](CCCCN2C[C@H](Cc3ccc(O)cc3)N(CCc3ccccc3)C(=O)C2=O)N(CC2CCCCC2)C1=O	/	/	/	-7.6	/
Nc1ccc(N2CCN(C(=O)c3cccs3)CC2)cc1	-10.0%	?	-15.2%	-33.0	?
Cc1ccc(C(=O)N2CCN(c3ccc(NC(=O)c4cccs4)cc3)CC2)cc1	0.0%	10.4µM*	/	-7.2	?
Cc1cccc(/C=N\N=C\c2cccc(C)c2)c1	2.7%	?	11.8%	40.5	7.38µM*
Cc1ccc2oc(=O)c3cnn(CC(=O)N4CCN(c5ccc(F)cc5)CC4)c3c2c1	0.7%	/	/	-0.4	/
CCCOC(=O)c1ccc(Oc2cn[nH]c2-c2ccc(OCC(=O)NN)cc2O)cc1	5.4%	?	9.2%	-37.5	9.28µM*
Cc1cc(C)cc(OCC(=O)NNC(=O)CC(C)c2ccccc2)c1 (centres undefined)	/	/	/	-7.4	/
O=C(Nc1nc(-c2ccc([N+](=O)[O-])cc2)cs1)C1=COCCO1	/	/	/	-31.3	/
CC(Sc1nc2ccccc2n1C)C(=O)NC(c1ccccc1)c1ccccc1 (centres undefined)	-8.0%	9.28µM*	0.9%	-15.9	5.86µM*
O=C(Nc1ccc(Cl)cc1F)C1CC(=O)N(Cc2ccco2)C1 (centres undefined)	-33.3%	?	/	-4.9	11.4%
SMILES	Sm TGR block	Pf growth 48h	Giardia FBPA inh	HCMV inh	Pf growth 96h
O=C(Nc1ccc(F)cc1)N1CC(=O)N2[C@H](CO)[C@@H](c3ccc(Br)cc3)[C@H]2C1	/	/	/	-0.9	/
C=CCOC(=O)c1cc(-c2ccc(/C=C3\C(=O)NC(=O)C(C#N)=C3C)o2)ccc1Cl	7.94µM*	/	?	1.9	-24.9%
COc1cc(OC)c2c(-c3ccccc3)cc(=O)oc2c1C(CCN1CCCCC1)c1ccc2c(c1)OCO2 (centres undefined)	-5.3%	?	-1.7%	-22.6	9.28µM*
Cc1ccc(C2CCN(C(=O)c3cnn(-c4ccc(C)c(C)c4)c3C3CCN(C(=O)OC(C)(C)C)CC3)C2)cc1 (centres undefined)	-12.0%	/	/	0.0	/
O=C(Cc1n[nH]c(=O)c2ccccc12)OCc1c(Cl)cccc1Cl	18.7%	-11.0%	1.3%	-67.6*	-5.6%
O=C1CC(N2CCN(c3ccccc3)CC2)C(=O)N1c1ccc(Cl)cc1 (centres undefined)	?	24.4%	-2.5%	46.9	?
Nc1nonc1-c1nc2ccccc2n1CC(=O)Nc1ccccc1C(=O)O	4.9%	/	/	1.3	/
Cc1cc(S(=O)(=O)N2CCCCC2)ccc1OCC(=O)N1CCCC1	2.4%	-21.4%	-2.6%	?	?
COc1cccc(C2c3[nH]c4ccccc4c3CCN2C(=O)c2ccccc2F)c1OC (centres undefined)	4.3%	9.28µM*	12.1%	10.2	?
CC(C)n1c(/N=C/c2ccccc2O)nc2ccccc21	1.1%	6.1%	-6.8%	28.7	?
Cc1cc2nc(C3CCN(CC4COc5ccccc5O4)CC3)[nH]c2cc1C (centres undefined)	0.6%	13.1µM*	-0.4%	-14.0	6.4%
Cc1sc(NC(=O)c2ccco2)c(C(c2cccnc2)N2CCN(C)CC2)c1C (centres undefined)	35.5µM*	?	10.4%	-7.9	?
Cc1ccc(C)c(Cn2c(=O)n(Cc3ccc4c(c3)OCO4)c(=O)c3oc4ccccc4c32)c1	2.6%	/	/	?	/
O=C(Nc1nc(-c2ccccn2)cs1)c1cc2ccccc2o1	-8.7%	?	?	-39.3	?
Cc1ccc(C)c(Cn2c(CN(C)Cc3ccccc3)nc3c2c(=O)n(C)c(=O)n3C)c1	8.5%	/	-8.9%	?	13.1µM*
Cc1ccc(-n2c(C)cc(/C=N/NC(=O)c3ccncc3)c2C)cc1C	/	10.4µM*	-17.2%	19.8	-1.6%
O=C1NC(c2cccc3ccccc23)Nc2ccc(Cl)cc21 (centres undefined)	/	/	/	-72.9*	/
Cc1ccc(-n2nc3c(=O)n(CC(=O)NCCc4ccccc4C)nc(C)c3c2C)cc1	-0.7%	?	/	-73.4*	39.1%
CC(C)(C)n1nc(C2CC2)c(Br)c1NC(=O)c1ccccc1Cl	/	/	/	-20.0	/
